From PubChem BioAssay (NCI)
Compounds without any hit were thinned out: in the full panel of roughly 79,000, 15% have a hit. A number with no mark means an inactive call. The source made the active and inactive calls. Cut-off read from the data, not from the text of the source: active = growth inhibition above about 70%; inactive = the rest.

What was measured:
[1] = NCI Yeast Anticancer Drug Screen. Data for the rad50 strain (AID 155);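 note: 0% = growth of vehicle-only cultures of the same strain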; settings: S. cerevisiae rad50 strain growth inhibition; at 50.0 µM; stronger effect = higher value
Method in brief: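 Yeast carrying a defined DNA repair defect were exposed to test compounds, and growth was compared with vehicle-treated controls to give percent inhibition.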

[2] = NCI Yeast Anticancer Drug Screen. Data for the mec2-1 strain (AID 157); settings: S. cerevisiae mec2-1 strain, at 50.0 µM, stronger effect = higher value
Method in brief: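 Test agents were screened against the mec2-1 yeast strain, with defined DNA repair or cell cycle alteration. Growth was scored as inhibition against vehicle-only controls.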

[3] = NCI Yeast Anticancer Drug Screen. Data for the sgs1 mgt1 strain (AID 161);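 note: 0% = growth of cultures given vehicle only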; settings: S. cerevisiae sgs1 mgt1 strain, at 50.0 µM, stronger effect = higher value
Method in brief: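 Inhibition of yeast growth, normalised to vehicle-treated controls, is reported for a strain bearing genetic alterations in DNA damage repair.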

[4] = NCI Yeast Anticancer Drug Screen. Data for the cln2 rad14 strain (AID 165);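 note: 0% = growth equal to vehicle treated cultures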; settings: S. cerevisiae cln2 rad14 strain, at 50.0 µM, stronger effect = higher value
Method in brief: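 Growth of compound-exposed yeast (cln2 rad14 genotype) measured and expressed as inhibition relative to vehicle.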

[5] = NCI Yeast Anticancer Drug Screen. Data for the bub3 strain (AID 167); settings: S. cerevisiae bub3 mutant strain, at 50.0 µM, stronger effect = higher value
Method in brief: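 Compounds were applied to a genetically altered yeast strain carrying a cell-cycle control defect. Growth inhibition was scored against vehicle-treated controls.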

[6] = NCI Yeast Anticancer Drug Screen. Data for the mlh1 rad18 strain (AID 175); settings: S. cerevisiae mlh1 rad18 strain growth inhibition; at 50.0 µM; stronger effect = higher value
Method in brief: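 In this whole-cell yeast screen, a strain with altered DNA damage repair is challenged with compound, and its growth is measured against matched vehicle-treated controls.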

Structure (SMILES) | growth inhibition [1] | growth inhibition [2] | growth inhibition [3] | growth inhibition [4] | growth inhibition [5] | growth inhibition [6]
CCCCCCC(=O)/C=C/c1ccccc1OC | 9.15% | -12.2% | -3.55% | -20.4% | 2.3% | -14.1%
Cc1cc(=O)oc2c(CNC(C(=O)O)C(C)C)c(O)ccc12 (configuration not stated) | 5.05% | -15.9% | -19.7% | 7.5% | -16.8% | -6.4%
CCOC(=O)c1ccc2c(c1)CCC(C)(C)O2 | -5.55% | -4.8% | 7.3% | -13.9% | 11.5% | -7.15%
O=C(c1ccccc1)N1C(c2ccccc2)C1(c1ccccc1)C1(c2ccccc2)SCCCS1 (configuration not stated) | -17.6% | 14.7% | -13.4% | -61.6% | -0.1% | -1.25%
O=C1c2ccccc2CC12Cc1ccccc1C2 | 2.05% | -17.4% | -3.85% | -15.3% | -29.7% | 0.15%
COc1ccc(C(Cc2cc(OC)c(OC)cc2Br)NC=O)cc1OC (configuration not stated) | 0.3% | 7.35% | -7.55% | -3.15% | 5% | 31.4%
O=c1[nH]c2cc([N+](=O)[O-])ccc2nc1/C=C(\O)c1cccc([N+](=O)[O-])c1 | 12.3% | -1.35% | 5.25% | -5.15% | -3.1% | 28.6%
CC1(C)CCCC(C)(C)C1=NO | -20.2% | -5.6% | -9.75% | 12.4% | 5.75% | 22.9%
CCN(CC)C1(C(F)C(F)(F)F)OCC2(CO1)COC(C(F)C(F)(F)F)(N(CC)CC)OC2 (configuration not stated) | -10.1% | -13.4% | -0.4% | 2.3% | 0.8% | 6.6%
O=[N+]([O-])c1cc(C(F)(F)F)ccc1Oc1cccc(C(F)(F)F)c1 | -13.4% | 2% | 5.6% | -64.8% | 42.6% | 16.9%
C/C(=N\NS(=O)(=O)c1ccc(C)cc1)P(=O)(O)O | -6.85% | -13.4% | -24.7% | 8.1% | -16.1% | 22.6%
CCOC(=O)C1=C(NC(C)(C)C)OC/C1=N\NC(=O)Cc1ccccc1 | 42.8% | -3.6% | 21.2% | 16.6% | 26.2% | 28.1%
O=C(CO)CC(=O)C(=O)Nc1ccccc1 | -10.8% | -22.9% | 1.5% | 10.6% | -4.15% | -9.9%
N/C(CC/C(N)=N\O)=N\O | -1.95% | -15.8% | -11.2% | -4.9% | 1.1% | -1.7%
Cc1ccc(N=Nc2c(O)c(C(=O)O)cc3ccccc23)c(S(=O)(=O)O)c1 | 12.3% | -8.35% | -7.5% | -45.2% | 5.9% | 26.4%
CCSCCOC(=S)Nc1ccccc1 | -6.25% | -8.05% | -4.9% | 0.7% | 4.25% | 7.1%
Cc1ccc(NC(=O)CCCC(=O)C(C#N)c2ccccc2Cl)cc1C (configuration not stated) | 0.15% | -0.95% | -5.75% | -22.5% | -10.1% | -5.1%
COc1cccc(NC(=O)NC(C)(C)C)c1 | 8.2% | -16.1% | 1.2% | -42.1% | -0.7% | -0.05%
CC(=O)Nc1ccc(C(=O)C=O)cc1 | -1.45% | -4.4% | 4.2% | 26.5% | -13.9% | -40.8%
CC1N=C(SCC(=O)c2ccc(Cl)cc2)N2C(C)N=C(SCC(=O)c3ccc(Cl)cc3)N12 (configuration not stated) | -0.65% | -17.1% | -20.6% | 0.5% | -6.85% | 10.2%
CCCCn1cnc2c(N)ncnc21 | -0.05% | -7.75% | -5.45% | -18.1% | 1.45% | -15.5%

Structure (SMILES) | growth inhibition [1] | growth inhibition [2] | growth inhibition [3] | growth inhibition [4] | growth inhibition [5] | growth inhibition [6]
CCCCCN(CCCCC)CC(O)c1cc(-c2ccccc2)nc2c(Cl)cc(Cl)cc12 (configuration not stated) | 42% | -1.1% | 26.5% | 18% | 46.5% | 39.1%
CSc1nc2c(c(=O)[nH]1)CC(=O)N2 | 0.35% | -5.75% | -7.25% | -33.6% | -12.2% | -3.1%
N#CC(c1cc2c(cc1Br)OCO2)N1CCOCC1 (configuration not stated) | 17.5% | 19.4% | 10.9% | 8.25% | 46% | -11.8%
CC1(C)CCC23CCC4(C)C(CCC5C6(C)CCC(=O)C(C)(C)C6CCC54C)C2C1OC3 (configuration not stated) | -27.4% | -4.15% | -4.05% | 20.9% | -0.7% | -5.1%
CC(=O)NNC(=O)NCCCCCCNC(=O)NNC(C)=O | 16.1% | 20.2% | 25.4% | 16.2% | 17.9% | 26.5%
Clc1cccc2[nH]c(-c3ccncc3)nc12 | -18.1% | -15.1% | -15.4% | -10.8% | 2.95% | -5.75%
CCN(CC)CCSc1cc(C)c2ccc(N)nc2n1 | -5.65% | -24% | 6.6% | 15.1% | 8.6% | -1.1%
CN(C)C(=O)Sc1ccc([N+](=O)[O-])cc1Cl | 15.4% | 4.6% | 5.7% | 14.6% | -4.3% | 16.8%
C=C1C2CC3CCC2C(OC(=O)c2ccccc2C(=O)O)C13 (configuration not stated) | -0.45% | -11.2% | 1.4% | 14.8% | -2.2% | -19.3%
O=c1c2ccccc2[nH]c2ccc(Cl)cc12 | 47.6% | 13.9% | 24.9% | 21.6% | -9.65% | 61.1%
O=S(/C=C/C=C/S(=O)(=O)c1ccccc1)c1ccccc1 (configuration not stated) | 18.1% | 24.2% | 30.5% | 19.3% | 43.4% | 74% (active)
Oc1cccc2c(NC(=S)Nc3ccccc3)cccc12 | 37.2% | 22.8% | 18.2% | 15.5% | 39.5% | 32.9%
c1ccc(-c2nnnn2-c2ccccc2)cc1 | -0.5% | -2.8% | 7.9% | -7.5% | 5.4% | 17.7%
NC(=S)c1ccncc1 | 6.5% | 8.15% | 13% | 12.7% | 5% | -27.4%
Cc1[nH]c(=O)[nH]c1C(=O)c1ccc(-n2ccnc2)cc1 | -1.45% | -9.75% | 16.1% | 16.2% | 5.25% | -9.15%
CC[O-].CC[O-].O=Nc1ccc2cc([O-])ccc2c1.O=Nc1ccc2cc([O-])ccc2c1.[Ti+4] | 34.9% | 44.9% | 59.5% | 45% | 52.6% | 15.9%
Cc1cccc(/C=N/Nc2ccc([N+](=O)[O-])cc2[N+](=O)[O-])c1C | 11.2% | -6% | -5.1% | -11.2% | -15.6% | 4%
CC1(C)OC2C(=O)O[C@H](CO)C2O1 (some centres not stated) | -2.7% | 9.5% | -2.9% | 24.6% | 7.3% | 16.4%
Cc1ccc(/C([O-])=C(/C(=S)Nc2ccccc2)[n+]2ccccc2)cc1 | -5.3% | 22% | 7.55% | -22.1% | 18.1% | 13.1%
ClCCCOc1ccccc1 | 21.5% | 23.2% | 22.6% | 8.55% | -5.25% | 11.6%
O=S(=O)(Cc1ccccc1)c1ncc(Cl)cn1 | 8.9% | 6.65% | 13.2% | -5.55% | 16.9% | 16.4%
